Experimental data taken from PubChem BioAssay AID1159580 (chemical genetic matrix, 2015).
In all, about 5,500 compounds went through this assay and about 2,000 (36%) were called active. About 18% were inconclusive and are not listed. No stated cut-off is given here; in the data, active means normalized growth mostly below about 0.91 (no sharp cut-off); inconclusive means no clear call, values can overlap the other calls; inactive means mostly above about 0.92. This is one part of the list.

Experiment: chemical genetic growth profiling, strain panel (AID 1159580);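 further: tested at 20 µM; growth read once vehicle control cultures reached saturation at 30 °C; 1 = growth at the plate median or of vehicle wells; lower values mean less growth of the strain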
Conditions: growth OD
[1] = S. cerevisiae deletion strains, locus YAL013W, strain DEP1, hits give low values
[2] = S. cerevisiae deletion strains, locus YBR229C, strain ROT2, hits give low values
[3] = S. cerevisiae deletion strains, locus YCL061C, strain MRC1, hits give low values
[4] = S. cerevisiae deletion strains, locus YDL101C, strain DUN1, hits give low values
[5] = S. cerevisiae deletion strains, locus YDR150W, strain NUM1, hits give low values
[6] = S. cerevisiae deletion strains, locus YEL061C, strain CIN8, hits give low values
[7] = S. cerevisiae deletion strains, locus YGR078C, strain PAC10, hits give low values
[8] = S. cerevisiae deletion strains, locus YHR030C, strain SLT2, hits give low values
[9] = S. cerevisiae deletion strains, locus YHR087W, strain rtc3, hits give low values
[10] = S. cerevisiae deletion strains, locus YJL187C, strain SWE1, hits give low values
[11] = S. cerevisiae deletion strains, locus YJR043C, strain POL32, hits give low values
[12] = S. cerevisiae deletion strains, locus YJR075W, strain HOC1, hits give low values
[13] = S. cerevisiae deletion strains, locus YKL190W, strain CNB1, hits give low values
[14] = S. cerevisiae deletion strains, locus YLR039C, strain RIC1, hits give low values
[15] = S. cerevisiae deletion strains, locus YLR058C, strain SHM2 (second series), hits give low values
[16] = S. cerevisiae deletion strains, locus YLR085C, strain ARP6, hits give low values
[17] = S. cerevisiae deletion strains, locus YLR262C, strain YPT6, hits give low values
[18] = S. cerevisiae deletion strains, locus YML094W, strain GIM5, hits give low values
[19] = S. cerevisiae deletion strains, locus YMR219W, strain ESC1, hits give low values
[20] = S. cerevisiae deletion strains, locus YMR263W, strain SAP30, hits give low values
[21] = S. cerevisiae deletion strains, locus YMR307W, strain GAS1, hits give low values
[22] = S. cerevisiae deletion strains, locus YNL153C, strain GIM3, hits give low values
[23] = S. cerevisiae deletion strains, locus YNL298W, strain CLA4 (second series), hits give low values
[24] = S. cerevisiae deletion strains, locus YNL322C, strain KRE1, hits give low values
[25] = S. cerevisiae deletion strains, locus YNR030W, strain Alg12, hits give low values
[26] = S. cerevisiae deletion strains, locus YPL055C, strain LGE1, hits give low values
[27] = S. cerevisiae deletion strains, locus YPL241C, strain CIN2, hits give low values
[28] = S. cerevisiae deletion strains, locus YPR135W, strain CTF4, hits give low values

Measured: normalized growth

O=C1CCC(=O)N1CNc1ccccc1OC(F)(F)F
inactive: [1] 0.968 | [2] 0.994 | [3] 1.01 | [4] 0.963 | S. cerevisiae deletion strains, locus YDL134C, strain PPH21, hits give low values 0.999 | [5] 1.02 | [6] 0.984 | [7] 0.996 | S. cerevisiae deletion strains, locus YGR229C, strain SMI1, hits give low values 0.998 | [8] 1.04 | [9] 0.989 | [10] 1 | [11] 1 | [12] 0.997 | [13] 0.999 | [14] 0.991 | [15] 0.992 | [16] 1.02 | [17] 1.05 | [18] 1.02 | [19] 0.993 | [20] 1.03 | [21] 1.2 | S. cerevisiae deletion strains, locus YNL128W, strain TEP1, hits give low values 0.993 | [22] 1.01 | [23] 0.971 | [24] 0.983 | [25] 1 | [26] 1.07 | [27] 1.02 | [28] 0.92

Cc1cccc(NCN2C(=O)CCC2=O)n1
active: [14] 0.643 | [17] 0.572
inactive: [1] 0.968 | [2] 0.996 | [4] 0.956 | [5] 0.959 | [6] 0.982 | [7] 0.965 | [8] 0.821 | [9] 1.06 | [11] 0.972 | [12] 0.987 | [15] 0.97 | [16] 0.95 | [18] 0.932 | [19] 0.992 | [20] 1.01 | [21] 1.22 | [22] 0.98 | [23] 0.938 | [24] 0.983 | [25] 0.977 | [26] 1 | [27] 0.96 | [28] 0.978

Cc1cccc(N2C(=O)C3C4C=CC(C4)C3C2=O)n1 (centres undefined)
inactive: [1] 0.994 | [2] 0.993 | [3] 0.985 | [4] 0.989 | [5] 0.987 | [6] 0.987 | [7] 1.01 | [8] 0.999 | [9] 0.971 | [10] 0.995 | [11] 1.01 | [12] 0.989 | [13] 0.991 | [14] 0.977 | [15] 0.992 | [16] 0.987 | [17] 0.998 | [18] 0.983 | [19] 0.992 | [20] 0.987 | [22] 1 | [23] 1.01 | [24] 1.01 | [25] 1 | [26] 0.991 | [27] 1.01 | [28] 1.03 | S. cerevisiae strains, strain wild type, hits give low values 0.999
